JMJD2A Tudor = JMJD2A Tudor domain (human) inhibition; O75164; AlphaScreen JMJD2A-Tudor / H3K4me3 peptide binding; Potency, µM (titrated, usually from 114 µM), for the others: top-dose activity change, negative = inhibition, hits mostly inhibitors; 4.4% of 390,000 active; also: % is scaled to controls: 0 for no effect and ±100 for the full control effect; nearly all actives have a fitted effect of over 50% in size
BAZ2B inh = inhibitors of human BAZ2B bromodomain; 4.4% of 360,000 active; AID 504333; AlphaScreen BAZ2B-H3K14Ac peptide displacement; Q9UIF8; Potency, µM (highest dose often 114 µM), for inactives: at the highest dose activity change, negative = inhibition, hits mostly inhibitors; also: % is scaled to controls: 0 for no effect and ±100 for the full control effect; nearly all actives have a fitted effect of over 60% in size
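Inhibition is scored as reduced AlphaScreen emission. The BAZ2B/b-H3(5-23)K14Ac complex (50 nM each) in PBS pH 7.4, 0.01% Tween-20 meets compound (up to 110 uM) for 30 min at RT before bead addition.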
PLK1 PBD block = PLK1 (human) polo-box domain binding inhibition; Plk1 PBD binding of FITC phosphopeptide, fluorescence polarization; Potency, µM, for inactives: max response, negative = inhibition, most hits filed as inhibitors; 2.8% of 360,000 active; AID 720504; also: series mostly up to about 57 µM; % is scaled to controls: 0 for no effect and ±100 for the full control effect; nearly all actives have a fitted effect of over 65% in size
HP1b binding inh = inhibitors of HP1-beta chromodomain binding to methylated histone tails; Potency, µM (series often up to 114 µM), without a hit: at the highest dose activity change, negative = inhibition, usual class: inhibitors; 0.56% of 390,000 active; AlphaScreen HP1-beta / biotin-H3K9me3 peptide binding; P83916; also: nearly all actives have a fitted effect of over 70% in size
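AlphaScreen: HP1-beta (50 nM) preformed 30 min with biotin-H3(1-18)K9me3 peptide (50 nM) in PBS pH 7.4, 0.01% Tween-20. Compound added for 30 min at RT, then streptavidin donor/nickel chelate acceptor beads (10 ug/mL) for 30 min.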
Sfp inh = Sfp phosphopantetheinyl transferase inhibition | Biochemical Sfp PPTase activity, qHTS | Potency, µM, inactives show largest response in the series, negative = inhibition, most hits filed as inhibitors | 3.5% of 310,000 active | AID 1490;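 also: the enzyme is Sfp with the accession as filed and its product quenches rhodamine fluorescence; 0% = enzyme reaction without inhibitor and -100% = no enzyme wells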
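After 15 min at room temperature with compound, 15 nM Sfp received 5 uM rhodamine-CoA plus 12.5 uM BHQ-2-ybbR (50 mM Hepes pH 7.6, 10 mM MgCl2). Rate came from the fluorescence difference over 30 min, ex 525/em 598 nm.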
G9a block = inhibitors of human histone lysine methyltransferase G9a | G9a H3K9 monomethylation, AlphaScreen, 2 h | Potency, µM (doses to about 102 µM), for inactives: at the highest dose activity, negative = inhibition, hits mostly inhibitors | 8.8% of 350,000 active; also: % is scaled to controls: 0 for no effect and ±100 for the full control effect; nearly all actives have a fitted effect of over 75% in size
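Methyltransferase reactions run at room temperature for 2 h (20 nM enzyme, 500 nM biotin-H3K9 peptide, 20 uM SAM) after a 15 min compound preincubation; product detected by AlphaScreen beads and anti-H3K9me1 antibody.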
* marks the source's active call; other numbers are inactive results; [ ] = remark or other dose. Compounds with a hit are over-represented: about 12% of the library has one in this group of screens. Calls follow the shape of the dose curve; as a rule, active = well fitted curve in the direction sought with a large enough effect; inconclusive = small, poorly fitted or top-dose-only effect, or another doubt; inactive = no such curve, though single readings can be large; an effect the other way counts as inactive or inconclusive. Potency is read from the fitted curve at half-maximal effect.

Results for Cc1cccc(NC(=O)c2cc(-c3ccc4c(c3)OCCO4)on2)c1 ?
JMJD2A Tudor: -7%; BAZ2B inh: 26%; HP1b binding inh: 100%; G9a block: 42%[59 µM]

What do the screens show for `O=C(Nc1ccc(Cl)c([N+](=O)[O-])c1)c1cnccn1`?
JMJD2A Tudor: inconclusive; BAZ2B inh: 50µM*; PLK1 PBD block: -4%; HP1b binding inh: 5%; Sfp inh: 0%; G9a block: -10%[59 µM]

What do the screens show for `S=c1[nH]nc(COc2ccccc2)n1Cc1ccccc1`?
JMJD2A Tudor: 89µM*; BAZ2B inh: -3%; PLK1 PBD block: -10%; HP1b binding inh: 4%; Sfp inh: -13%; G9a block: 3.5µM*

Results for Oc1cccc2ccc(/C=C/c3ccccc3Cl)nc12 ?
JMJD2A Tudor: inconclusive; BAZ2B inh: -28%; PLK1 PBD block: -10%; HP1b binding inh: 46%; Sfp inh: 9%; G9a block: 131%

What do the screens show for `Cc1ccc(S(=O)(=O)CCC(=O)Nc2nc(-c3ccncc3)cs2)cc1`?
JMJD2A Tudor: 14%; BAZ2B inh: -38%; PLK1 PBD block: -13%; HP1b binding inh: 43%; Sfp inh: -3%; G9a block: 40µM*

How did COc1ccccc1-c1nc(C#N)c(N2CCN(C(=O)c3ccco3)CC2)o1 do in these assays?
JMJD2A Tudor: -1%; BAZ2B inh: 1%; PLK1 PBD block: 2%; HP1b binding inh: 23%; Sfp inh: 8%; G9a block: 51%

Results for COc1cccc(C(=O)NCCS(=O)(=O)N2CC(C)CC(C)C2)c1 (centres undefined) ?
JMJD2A Tudor: -6%; BAZ2B inh: -1%; PLK1 PBD block: -2%; HP1b binding inh: 37%; G9a block: 25µM*

What do the screens show for `CC1(C)CC(=O)C2=C(C1)Nc1ccccc1N=C2`?
BAZ2B inh: -30%; Sfp inh: 40µM*; G9a block: 8.9µM*

How did O=C(CSc1nc2ccccc2[nH]1)c1ccccc1F do in these assays?
JMJD2A Tudor: -7%; BAZ2B inh: 2%; PLK1 PBD block: -10%; HP1b binding inh: 12%; Sfp inh: 1%; G9a block: -6%

How did COc1ccccc1C(=O)Nc1c(C(=O)N2CCN(c3ccccc3F)CC2)oc2ccccc12 do in these assays?
JMJD2A Tudor: -21%; BAZ2B inh: -36%[57.1 µM]; HP1b binding inh: 8%; G9a block: -25%[59 µM]

How did COc1ccc(CCN(C)CC(O)COc2ccc(C(C)=O)cc2OC)cc1OC (centres undefined) do in these assays?
JMJD2A Tudor: 28µM*; BAZ2B inh: -30%; PLK1 PBD block: 1%; HP1b binding inh: 79µM*; Sfp inh: -2%; G9a block: 28µM*

What do the screens show for `Nc1c(-c2ccccc2)c(CN2CCOCC2)nn1-c1ccc(F)cc1`?
JMJD2A Tudor: 8%; BAZ2B inh: -12%; PLK1 PBD block: -2%; HP1b binding inh: 19%; Sfp inh: 18%; G9a block: 20µM*

What do the screens show for `Cc1cc(C)n2c(Nc3ccc4c(c3)OCCO4)c(-c3ccc(C)o3)nc2n1`?
JMJD2A Tudor: -35%; BAZ2B inh: inconclusive; PLK1 PBD block: 0%; HP1b binding inh: 0%; Sfp inh: 32µM*; G9a block: 50µM*

Results for Cc1cccc(-c2nc(C#N)c(N3CCC(C)CC3)o2)c1 ?
JMJD2A Tudor: 1%; BAZ2B inh: 11%; PLK1 PBD block: -6%; HP1b binding inh: 53%; Sfp inh: 11%; G9a block: -2%
